Sfp inh = qHTS Assay for Inhibitors of Bacillus subtilis Sfp phosphopantetheinyl transferase (PPTase); Biochemical Sfp PPTase activity, qHTS; 310,000 compounds, 3.5% hits; Potency, µM, for inactives: largest response in the series, negative = inhibition, usual class: inhibitors; AID 1490, 2009;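 further: the enzyme is Sfp with the accession as filed and its product quenches rhodamine fluorescence; potency means the concentration at half of the fitted maximal effect; 0% = enzyme reaction without inhibitor and -100% = no enzyme wells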
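With Hepes-Na pH 7.6 buffer containing 10 mM MgCl2, Sfp (15 nM) modified BHQ-2-YbbR (12.5 uM) using rhodamine-CoA (5 uM). Two reads 30 minutes apart at 525/598 nm yielded each well's rate.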
miR-21 act = qHTS Assay for Modulators of miRNAs and/orActivators of miR-21. HeLa miR-21 FLuc reporter, luciferase, 48 h. Potency, µM (doses to about 38.3 µM), for inactives: at the top dose activity change, positive = activation, most hits filed as activators. 340,000 tested, under 10 active. AID 2288, 2010;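 further: % of control where 0% means no effect; miR-21 action dims this reporter so a rising signal means less miR-21 action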
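HeLa cells endogenously expressing miR-21, stably carrying CMV-driven firefly luciferase with a downstream miR-21 binding site, 2000 cells/well. Titrations up to approximately 40 uM, 48 hours; luciferase luminescence read.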
JMJD2E inh = qHTS Assay for Inhibitors of Human Jumonji Domain Containing 2E (JMJD2E); JMJD2E catalytic domain, FDH-coupled NADH fluorescence (FDH is formaldehyde dehydrogenase); Potency, µM (series often up to 57.1 µM), inactives show top-dose activity change, negative = inhibition, most hits filed as inhibitors; 230,000 compounds, 1.6% hits; AID 2147, 2009; active means well fitted inhibition curve with a large enough effect, not every such curve was filed as active; inconclusive means small, poorly fitted or top-dose-only effect, or another doubt; inactive means no such curve, though single readings can be large or run the other way;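 further: potency means the concentration at half of the fitted maximal effect; 0% = wells with enzyme and -100% = buffer wells without enzyme; nearly all actives have a fitted effect of over 50% in size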
Target sequence (B2RXH2 1-337 limits assumed): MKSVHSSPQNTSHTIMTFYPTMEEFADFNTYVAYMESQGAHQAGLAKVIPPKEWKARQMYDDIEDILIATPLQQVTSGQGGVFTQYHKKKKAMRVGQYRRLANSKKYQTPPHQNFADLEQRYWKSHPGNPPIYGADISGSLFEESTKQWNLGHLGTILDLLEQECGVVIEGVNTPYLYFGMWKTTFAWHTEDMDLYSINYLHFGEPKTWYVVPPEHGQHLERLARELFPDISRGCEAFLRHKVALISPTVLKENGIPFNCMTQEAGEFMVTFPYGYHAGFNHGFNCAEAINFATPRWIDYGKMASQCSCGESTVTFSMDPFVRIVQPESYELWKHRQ
G9a block = qHTS Assay for Inhibitors of Histone Lysine Methyltransferase G9a; AID 504332, 2011; Potency, µM (series often up to 102 µM), without a hit: at the highest dose activity, negative = inhibition, hits mostly inhibitors; 350,000 compounds, 8.8% hits; G9a H3K9 monomethylation, AlphaScreen, 2 h; further: potency means the concentration at half of the fitted maximal effect; on the % scale 0 is the no-effect control and ±100 the full control effect; nearly all actives have a fitted effect of over 75% in size
Target sequence (Q96KQ7 913-1193 limits assumed): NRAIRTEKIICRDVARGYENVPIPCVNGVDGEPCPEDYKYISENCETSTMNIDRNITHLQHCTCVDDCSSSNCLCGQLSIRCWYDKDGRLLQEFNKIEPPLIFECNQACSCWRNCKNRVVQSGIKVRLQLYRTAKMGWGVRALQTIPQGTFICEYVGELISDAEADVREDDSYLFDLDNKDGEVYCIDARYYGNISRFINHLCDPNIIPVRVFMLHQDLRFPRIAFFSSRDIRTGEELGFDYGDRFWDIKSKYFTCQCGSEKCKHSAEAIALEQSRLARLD
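Signal arises when biotinylated H3K9 peptide, once monomethylated, bridges streptavidin donor and antibody-captured acceptor beads. Enzyme at 20 nM was preincubated 15 min with test compounds; peptide 500 nM and SAM 20 uM then reacted for 2 h.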
Lamin A splicing = qHTS Assay for Modulators of Lamin A Splicing | HeLa LMNA splicing GFP/RFP minigene ratio, 48 h | Potency, µM (doses to about 46.1 µM), inactives show at the highest dose ratio change, negative = inhibition, actives largely listed as inhibitors | 200,000 compounds, 0.01% hits; active means well fitted inhibition curve with a large enough effect in the signal ratio, with a control signal flat, not every such curve was filed as active; inconclusive means small, poorly fitted or top-dose-only effect, or effect the other way, or a change in a side signal; the % refers to the signal ratio; further: potency means the concentration at half of the fitted maximal effect; on the % scale 0 is the no-effect control and ±100 the full control effect
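S3 HeLa stable clones carrying a lamin A-EGFP splicing minigene plus DsRed2 were seeded at 600 cells/well in Opti-MEM with 2% FBS, pin-dosed and incubated 48 h at 37°C. Acumen cytometry (488 nm) gave the GFP/RFP total-intensity ratio.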
ALDH1A1 block = qHTS Assay for Inhibitors of Aldehyde Dehydrogenase 1 (ALDH1A1); 220,000 compounds, 7.3% hits; Potency, µM (series often up to 75.3 µM), for the others: at the top dose activity, negative = inhibition, most hits filed as inhibitors; Purified ALDH1A1, NADH fluorescence, propionaldehyde substrate; Aldehyde dehydrogenase 1A1 (Homo sapiens), P00352; active means well fitted inhibition curve with a large enough effect, not every such curve was filed as active; inconclusive means small, poorly fitted or top-dose-only effect, or another doubt; inactive means no such curve, though single readings can be large or run the other way;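 further: potency means the concentration at half of the fitted maximal effect; plate controls were no enzyme wells and a reference inhibitor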
Starred values were filed as active, the others as inactive; ? = inconclusive; . = no result given; [ ] = dose if it differs, or a comment. The list is not random: actives were taken first. Their share in the collection is about 13%. Unless noted, the call rests on the fitted dose curve; in most records, active means well fitted curve in the direction sought with a large enough effect; inconclusive means small, poorly fitted or top-dose-only effect, or another doubt; inactive means no such curve, though single readings can be large; an effect the other way counts as inactive or inconclusive.

SMILES	Sfp inh	miR-21 act	JMJD2E inh	G9a block	Lamin A splicing	ALDH1A1 block
Cc1nc([N+](=O)[O-])c(Br)n1CC(=O)c1ccc(Cl)cc1	5%	?	-8%	50µM*	?	-7%
S=C1N[C@H](c2ccccc2)N[C@H](c2ccccc2)S1	.	.	.	.	.	3.2µM*
O=C(C1CCCN(C2CC(=O)N(c3ccc(Cl)cc3)C2=O)C1)N1CCCC1 (stereo not given)	5%	-2%	.	79µM*	.	.
CN(C)S(=O)(=O)c1cccc(NC(=O)COC(=O)/C=C/c2ccc(Br)o2)c1	?	2%	-25%	45µM*	.	8.9µM*
COc1ccc(CNCc2ccc(C(F)(F)F)cc2)cc1OC	-4%	0%	.	79µM*	.	.
CCN(CC)c1ccc(NC(=O)CNCc2ccccc2Cl)c(C)c1	-22%	-12%	.	35µM*	.	.
COc1ccc(CNC(=O)CNS(=O)(=O)c2cccc(C#N)c2)cc1OC	-1%	-2%	.	50µM*	.	.
CCN(CC)c1ccc(NC(=O)OC)cc1	-21%	-18%	5%	3.5µM*	-4%	9%
Cc1ccc(-n2nc(C)c3c(C(=O)Nc4ccc(C)cc4Cl)cc(C)nc32)cc1	.	5%	.	6%[59 µM]	-10%[46 µM]	.
O=C(NNc1nc2c(F)cc(F)cc2s1)C1COc2ccccc2O1 (stereo not given)	12%	0%	-10%	40%	.	7%
CCn1c(/C=C/Nc2ccccc2)[n+](CC)c2cc(Cl)c(Cl)cc21	?	1%	-2%	?	-11%	9%
O=S(=O)(c1ccc(Cl)cc1)c1nc(-c2ccco2)oc1N1CCOCC1	-11%	-3%	-22%	.	.	.
CCOC(=O)C(C)Oc1cccc2c(=O)n(CC(=O)N3CCCc4ccccc43)ccc12 (stereo not given)	7%	0%	3%	-25%[59 µM]	-9%	20µM*
COc1ccccc1CCC(=O)NCCCn1ccc2ccccc21	9%	-1%	.	-2%	.	.
O=C(c1cccn1-c1nnc(N2CCCC2)s1)N1CCN(c2ccccc2)CC1	.	-3%	.	-3%[59 µM]	.	.
COCCn1c(C)cc(/C=C2/NC(=O)N(Cc3ccc(C)cc3)C2=O)c1C	2%	-27%	?	16µM*	.	.
Cc1ccc(-c2csc(N/N=C/C=C/c3ccccc3)n2)cc1	-23%	-29%	-3%	-10%	2%	22µM*
CCOC(=O)C1=C(COC(=O)Cc2ccc(Cl)cc2)NC(=O)NC1C (stereo not given)	.	.	.	-5%[59 µM]	.	.
Cc1ccc(-c2nc3c(c(=O)c4ccccc4n3C)c(=O)n2Cc2ccco2)cc1	4µM*	-12%	-2%	.	.	?
CCOC(=O)NC1(NC(C)C)Oc2ccccc2O1	?	2%	?	10µM*	5%	?
CCNC(=O)COC(=O)/C=C/c1cccc([N+](=O)[O-])c1	0%	1%	-18%	0%	-23%[46 µM]	-6%
O=C(O)c1ccccc1NC(=O)C1CCN(S(=O)(=O)c2cccc3nsnc23)CC1	11%	3%	.	13%	.	.
Cc1ccc(-c2nn[nH]n2)cc1Cl	25%	-20%	-4%	50µM*	.	.
Cc1cc(C)n(Cc2cc(C(=O)O)c3ccccc3n2)n1	9%	4%	-7%	?	.	0%
Cc1ccc(-c2c(CN3CCN(c4cc(Cl)ccc4C)CC3)csc2C)cc1	.	6%	.	-34%[59 µM]	.	.
SMILES	Sfp inh	miR-21 act	JMJD2E inh	G9a block	Lamin A splicing	ALDH1A1 block
Cc1ccc(O)c(N=Cc2cc(Cc3ccccc3)cc([N+](=O)[O-])c2O)c1	8.9µM*	5%	28µM*	?	?	14µM*
COc1ccc(-c2n[nH]c3c2C(c2ccc(Cl)cc2Cl)NC3=O)cc1 (stereo not given)	.	18%	.	?	.	.
CCOc1ccc(C(=O)CCC(=O)O)cc1	14%	-1%	2%	-11%	3%	-9%
Cc1sc2ncnc(Sc3ccccc3C(=O)O)c2c1C	-19%	-4%	-2%	-15%[59 µM]	-13%[46 µM]	6%
CC(C)CCn1c(Oc2ccc(Cl)cc2)nc2c1c(=O)n(C)c(=O)n2C	-16%	-1%	2%	-10%[59 µM]	-5%	7.9µM*
COc1ccc(CC(=O)Nc2ccc(/C(C)=N\NC(=O)c3ccc(Br)o3)cc2)cc1	0%	-32%	.	.	.	.
O=C(CSc1nc2c(sc3ccccc32)c(=O)n1CCCC(=O)NC1CCCC1)Nc1ccc(F)cc1	.	8%	.	5%[59 µM]	.	.
COc1ccc(CCNC(=O)c2cc(-c3ccc(C)c(C)c3)nc3ccccc23)cc1OC	.	8%	.	?	5%[46 µM]	.
CCc1nc2c(sc3nc(N4CCOCC4)c4c(c32)CC(C)(C)OC4)c(=O)o1	-4%	-8%	-7%	?	2%	?
Cc1ccc(C(=O)c2c(N)c(C(=O)Nc3cccc(C(F)(F)F)c3)c3ccccn23)cc1	.	-11%	.	59%[59 µM]	.	.
O=C(COc1ccc(Cl)cc1)Nc1nnc(S(=O)(=O)N2CCc3ccccc32)s1	.	-1%	.	0.89µM*	-1%[46 µM]	.
CCN(C(=O)COC(=O)c1cc(C)n(-c2ccc(F)cc2)c1C)C1CCS(=O)(=O)C1 (stereo not given)	4%	-6%	-3%	50µM*	-5%	?
CCc1ccc(O)c(N=Cc2ccccc2O)c1	-26%	-12%	?	?	-25%	?
O=C(COC(=O)c1ccc2c(c1)C(=O)N(c1cccc3ncccc13)C2=O)c1ccc(Cl)cc1	28µM*	5%	2%	3%[59 µM]	-5%	4%
O=C(Cn1nc(C(=O)O)c2ccccc2c1=O)Nc1ccc2c(c1)C(=O)c1ccccc1C2=O	-3%	-48%	-5%	.	.	?
Cc1c(Br)c(O)c(Br)c(O)c1/C=N/n1c(-c2ccccc2)n[nH]c1=S	?	10%	.	0.79µM*	.	.
Cc1cc(C)cc(NC(=O)C(=O)NCC(c2ccc3c(c2)OCO3)N2CCN(C)CC2)c1 (stereo not given)	.	-20%	.	-5%[59 µM]	?	.
Cc1ccc(Nc2ccc(C(F)(F)F)cc2[N+](=O)[O-])cc1	15%	-5%	0%	3.2µM*	-9%	15%
Cc1ccc(C(=O)Nc2ccc(N3CCCC3)cc2)c(C)c1	3%	-18%	25µM*	.	.	?

Screening data (PubChem)
